Measured values as given in the supplement of paper PMC12645437, “Orthogonal IMiD-Degron Pairs Induce Selective Protein Degradation in Cells” (ACS Chemical Biology, 2025).
Whole data set: some 8,300 sequences, median “log2 fold change of degron read counts, EGFP-low vs EGFP+ sorted cells (limma voom), compound-induced degradation” near -1.1, cut for the highest 2% near 3.2. The sample holds the highest values, similar sequences and a random draw of the others, so the mix is not that of the screen.

T1: CRBN, Q96SW2
T1 chain: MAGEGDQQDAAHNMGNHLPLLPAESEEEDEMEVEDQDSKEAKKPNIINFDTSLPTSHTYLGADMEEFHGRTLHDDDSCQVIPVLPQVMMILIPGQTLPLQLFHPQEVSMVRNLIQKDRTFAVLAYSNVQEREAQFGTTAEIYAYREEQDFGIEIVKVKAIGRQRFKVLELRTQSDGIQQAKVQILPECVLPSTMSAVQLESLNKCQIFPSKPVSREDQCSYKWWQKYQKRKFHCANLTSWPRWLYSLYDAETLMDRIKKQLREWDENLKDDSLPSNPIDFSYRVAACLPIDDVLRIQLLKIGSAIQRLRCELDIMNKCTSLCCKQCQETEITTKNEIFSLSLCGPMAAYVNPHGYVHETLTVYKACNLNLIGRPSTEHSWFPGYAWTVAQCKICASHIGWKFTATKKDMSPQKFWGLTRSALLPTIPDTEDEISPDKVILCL


Biological target: T1, CRBN, Q96SW2
Assay: log2 fold change of degron read counts, EGFP-low vs EGFP+ sorted cells (limma voom), compound-induced degradation; higher = more compound-induced degradation of the degron-EGFP fusion; degrons are variants of IKZF1/3 zinc finger 2; compound dose not given here
Conditions: Jurkat, 18 h
[1] = compound: compound 19 (5-tert-butyl-thalidomide)
[2] = compound: compound 22 (5-morpholino-thalidomide)
[3] = compound: compound 33 (diphenyl IMiD analogue)
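Also: pooled lentiviral library of zinc finger degron-EGFP fusions in mCherry-positive Jurkat cells, FACS-sorted after compound exposure, with degron abundance counted by next-generation sequencing.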

Sequence | log2 fold change of degron read counts [1] | log2 fold change of degron read counts [2] | log2 fold change of degron read counts [3] | log2 fold change of degron read counts (compound: thalidomide)
FWCNICGAGFTQKGNLLRHIKL [46F_47W_49N_50I_52G_53A_54G_55F_67L_, Q9UKT9] | 1.8 | 1.84 | 0.64 | -0.741
FTCDQCGAIFTQKGNLLRHIKL [46F_47T_49D_50Q_52G_53A_54I_55F_67L_, Q9UKT9] | -3.12 | -2.8 | -2.46 | -2.63
LTCEICGFFCTQKGNLLRHIKL [46L_47T_49E_50I_52G_53F_54F_55C_67L_, Q9UKT9] | 0.0809 | 0.0956 | 0.606 | 0.98
FFCNICGAKFTQKGNLLRHIKL [46F_47F_49N_50I_52G_53A_54K_55F_67L_, Q9UKT9] | 1.77 | 1.78 | 0.0329 | -0.6
FQCNVCGAGFTQKGNLLRHIKL [46F_47Q_49N_50V_52G_53A_54G_55F_67L_, Q9UKT9] | -0.572 | -0.754 | -0.58 | 1.66
FQCNQCGRQFTQKGNLLRHIKL [46F_47Q_49N_50Q_52G_53R_54Q_55F_67L_, Q9UKT9] | -3.25 | -3.61 | -3.19 | -2.34
FKCDQCGAQFTQKGNLLRHIKL [46F_47K_49D_50Q_52G_53A_54Q_55F_67L_, Q9UKT9] | -2.9 | -3.7 | -3.4 | -3.16
FECDQCGANFTQKGNLLRHIKL [46F_47E_49D_50Q_52G_53A_54N_55F_67L_, Q9UKT9] | -3.58 | -4.58 | -1.92 | -1.86
FACEQCGAFFTQKGNLLRHIKL [46F_47A_49E_50Q_52G_53A_54F_55F_67L_, Q9UKT9] | -1.43 | -2.96 | -2.14 | -2.45
FYCDVCGAQFTQKGNLLRHIKL [46F_47Y_49D_50V_52G_53A_54Q_55F_67L_, Q9UKT9] | 2.41 | 3.24 | 1.63 | -0.781
FECDVCGAQFTQKGNLLRHIKL [46F_47E_49D_50V_52G_53A_54Q_55F_67L_, Q9UKT9] | -2.41 | -2.69 | -1.62 | -0.629
FVCDVCGAQFTQKGNLLRHIKL [46F_47V_49D_50V_52G_53A_54Q_55F_67L_, Q9UKT9] | -1.63 | 0.889 | 1.87 | 0.809
FHCDVCGAQFTQKGNLLRHIKL [46F_47H_49D_50V_52G_53A_54Q_55F_67L_, Q9UKT9] | -0.281 | 0.385 | -0.661 | -1.69
FQCDVCGAQFTQKGNLLRHIKL [46F_47Q_49D_50V_52G_53A_54Q_55F_67L_, Q9UKT9] | -1.59 | 0.635 | 0.642 | 2.41
FWCDVCGAQFTQKGNLLRHIKL [46F_47W_49D_50V_52G_53A_54Q_55F_67L_, Q9UKT9] | 2.68 | 3.85 | 1.36 | -0.531
FGCPQCGAFFTQKGNLLRHIKL [46F_47G_49P_50Q_52G_53A_54F_55F_67L_, Q9UKT9] | -0.126 | -1.28 | 2.09 | -1.62
FRCSVCGHMFTQKGNLLRHIKL [46F_47R_49S_50V_52G_53H_54M_55F_67L_, Q9UKT9] | -2.17 | -2.3 | -2.41 | -2.23
FVCNVCGAWFTQKGNLLRHIKL [46F_47V_49N_50V_52G_53A_54W_55F_67L_, Q9UKT9] | -2.28 | -1.99 | -1.2 | -1.25
LTCNQCGFLCTQKGNLLRHIKL [46L_47T_49N_50Q_52G_53F_54L_55C_67L_, Q9UKT9] | -2.17 | -2.63 | -2.25 | -1.91
FVCPVCGAGFTQKGNLLRHIKL [46F_47V_49P_50V_52G_53A_54G_55F_67L_, Q9UKT9] | 0.554 | 2.67 | 1.71 | 2.79
FGCPVCGAGFTQKGNLLRHIKL [46F_47G_49P_50V_52G_53A_54G_55F_67L_, Q9UKT9] | 3.26 | 1.13 | 2.32 | 0.332
FRCPVCGAGFTQKGNLLRHIKL [46F_47R_49P_50V_52G_53A_54G_55F_67L_, Q9UKT9] | 2.32 | 1.95 | 2.25 | 1.72
FQCPVCGAGFTQKGNLLRHIKL [46F_47Q_49P_50V_52G_53A_54G_55F_67L_, Q9UKT9] | 2.21 | 2.03 | 1.81 | 3.38
FFCPVCGAGFTQKGNLLRHIKL [46F_47F_49P_50V_52G_53A_54G_55F_67L_, Q9UKT9] | 3.15 | 2.03 | 1.8 | 0.528
FCCPVCGAGFTQKGNLLRHIKL [46F_47C_49P_50V_52G_53A_54G_55F_67L_, Q9UKT9] | 2.96 | 1.65 | 1.8 | 1.26
FHCPVCGAGFTQKGNLLRHIKL [46F_47H_49P_50V_52G_53A_54G_55F_67L_, Q9UKT9] | 2.85 | 1.03 | 2.35 | -0.326
FYCPVCGAGFTQKGNLLRHIKL [46F_47Y_49P_50V_52G_53A_54G_55F_67L_, Q9UKT9] | 3.05 | 2.07 | 2.22 | -0.0832
FACPVCGAGFTQKGNLLRHIKL [46F_47A_49P_50V_52G_53A_54G_55F_67L_, Q9UKT9] | 3.42 | 1.04 | 0.678 | 0.677
